Records with an inconclusive call do not appear. Calls of active or inactive are those of the source. The call rests on the fitted dose curve; in most records, active means well fitted inhibition curve with a large enough effect; inconclusive means small, poorly fitted or top-dose-only effect; inactive means flat fitted curve, though single readings scatter.
What follows are compounds tested on DFO2036 (assay: qHTS profiling for inhibitors of Plasmodium falciparum proliferation (AID 504749; further: nearly all actives have a fitted effect of over 60% in size;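 on activity, negative = inhibition: 0% = DMSO vehicle and full inhibition = artemisinin control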)). Conditions: P. falciparum in erythrocytes, SYBR Green DNA, 72 h; series mostly up to 28.7 µM; activity, negative = inhibition: at the top concentration.
Method in brief: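 Fluorescence of SYBR Green-bound parasite DNA, read at 485/535 nm, served as the growth measure. Infected erythrocytes were cultured with compound 72 h; artemisinin (0.29 uM) and DMSO wells defined the normalization range.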
Potency means the concentration at half of the fitted maximal effect.

SMILES | activity, negative = inhibition | Potency
Nc1nnc(-c2cccc(Cl)c2Cl)c(N)n1 | -8.59% (inactive) | –
CC[N+](CC)(CC)CCOc1cccc(OCC[N+](CC)(CC)CC)c1OCC[N+](CC)(CC)CC | 6.41% (inactive) | –
Cc1ccc(C(=O)Nc2ccc(S(=O)(=O)O)c3cc(S(=O)(=O)O)cc(S(=O)(=O)O)c23)cc1NC(=O)c1cccc(NC(=O)Nc2cccc(C(=O)Nc3cc(C(=O)Nc4ccc(S(=O)(=O)O)c5cc(S(=O)(=O)O)cc(S(=O)(=O)O)c45)ccc3C)c2)c1 | -1.38% (inactive) | –
CS(=O)(=O)Nc1ccc([N+](=O)[O-])cc1Oc1ccccc1 | 9.88% [at 12.8 µM] (inactive) | –
CC(=O)OCC(CCn1cnc2cnc(N)nc21)COC(C)=O | -9.01% (inactive) | –
C[C@](N)(Cc1ccc(O)c(O)c1)C(=O)O | -4.93% (inactive) | –
COc1ccccc1OCC(O)CN1CCN(CC(=O)Nc2c(C)cccc2C)CC1 (configuration not stated) | -8.5% (inactive) | –
Cc1cn([C@H]2C=C[C@@H](CO)O2)c(=O)[nH]c1=O | 11.8% (inactive) | –
Clc1ccccc1C(c1ccccc1)(c1ccccc1)n1ccnc1 | – | 708 nM (active)
CC(C)(C)C(=O)Oc1ccc(S(=O)(=O)Nc2ccccc2C(=O)NCC(=O)O)cc1 | 10.5% (inactive) | –
NC(=O)OCC(COC(N)=O)c1ccccc1 | 3.03% (inactive) | –
COc1ccccc1N1CCN(CC(O)COc2cccc3ccccc23)CC1 (configuration not stated) | 1.24% (inactive) | –
O=c1c(-c2ccc(O)cc2)coc2cc(O)cc(O)c12 | -5.54% (inactive) | –
CCCNCC(O)COc1ccccc1C(=O)CCc1ccccc1 (configuration not stated) | – | 1000 nM (active)
NCCc1cnc[nH]1 | 15.2% (inactive) | –
CN(C)c1nc(N(C)C)nc(N(C)C)n1 | 7.1% [at 12.8 µM] (inactive) | –
CC(C)NCC(O)c1ccc(O)c(O)c1 (configuration not stated) | 2.87% (inactive) | –
